# Experimental data: the supplement of paper PMC8728848
# The sample as a whole holds a higher share of the strongest signals than the screen did.
# B1: PX9937B-bvu-524-33-524 (Bacteroides vulgatus) (protein)
# chain: GTAYWKNPDQFTAFNTGLHALLREKSYNFFLLGEPRADIYGDNPIGGEASQGMERLPFNTINKENVGISNYGDMYKIINQINQMIAKTTETTILTEATQNYYLGEAYGMRAYLYFHLLRSWGDVVLYLDYTEGQNLDLSNITKGVSPATEVMEQIKKDIQASENAFGSDYSFKLGRHFWSAAATQMLKGEAYLWSGRQMNGGNSDYTIAKNAFENVKKADVGLVTSSFKDIFSFENKKNKEMIFTIHNGKDEYEMWGGYYRMRLIPAQDKMVKIYCDENGNSFVGTPDAQLNGLTQLQVRREFYFKGFRNNDTRWTTSLKAVYKKDAQGVVSYFGPITYKFQGTMLEGGSTRSFLDDFPIYRYADCLLQLAMAKVLLGEDPTEEINAVRERAYGSKYFNEHKAEIAYPNDNDPEFYTDNKWMKPDNAGALEAILKERLREFMFEGKRWYDIRLLGWDYVHQYSSAEQSRLLWPIDAGTLTNNSALKQTPGYE
# Experiments:
# Experiment in all cases: glycan array binding signal (z-score within array); higher = stronger binding
# Conditions in all cases: glycan notation: IUPAC condensed, linker removed
# [1] = molecular target: Gal(b1-4)GlcNAc(b1-3)Gal(b1-4)GlcNAc(b1-3)Gal(b1-4)GlcNAc(b1-2)Man(a1-3)[Gal(b1-4)GlcNAc(b1-3)Gal(b1-4)GlcNAc(b1-3)Gal(b1-4)GlcNAc(b1-2)Man(a1-6)]Man(b1-4)GlcNAc(b1-4)[Fuc(a1-6)]GlcNAc
# Outline: (§1)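 Negative Z-scores can be read as non-binding. The Z-score is calculated within each array and then averaged across arrays of one protein sequence at different concentrations or buffers and across linkers. Arrays, 3228 in all, were curated from the Consortium for Functional Glycomics database and kept only where the protein sequence was available.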
# [2] = molecular target: Gal(b1-4)GlcNAc(b1-3)Gal(b1-4)GlcNAc(b1-3)Gal(b1-4)GlcNAc(b1-3)Gal(b1-4)GlcNAc(b1-3)Gal(b1-4)GlcNAc(b1-2)Man(a1-3)[Gal(b1-4)GlcNAc(b1-3)Gal(b1-4)GlcNAc(b1-3)Gal(b1-4)GlcNAc(b1-3)Gal(b1-4)GlcNAc(b1-3)Gal(b1-4)GlcNAc(b1-2)Man(a1-6)]Man(b1-4)GlcNAc(b1-4)GlcNAc
# Outline: as §1
# [3] = molecular target: Gal(b1-4)GlcNAc(b1-3)Gal(b1-4)GlcNAc(b1-6)[Gal(b1-3)]GalNAc
# Outline: as §1
# Gal6S(b1-4)Glc = molecular target: Gal6S(b1-4)Glc
# Outline: as §1
# Gal6S(b1-4)GlcNAc6S = molecular target: Gal6S(b1-4)GlcNAc6S
# Outline: as §1
# GalNAc(a1-3)GalNAc = molecular target: GalNAc(a1-3)GalNAc
# Outline: as §1
# [4] = molecular target: GalNAc(b1-4)GlcNAc(b1-3)GalNAc(b1-4)GlcNAc
# Outline: as §1
# GalNAc3S(b1-4)GlcNAc = molecular target: GalNAc3S(b1-4)GlcNAc
# Outline: as §1
# [5] = molecular target: GlcNAc(a1-4)Gal(b1-4)GlcNAc(b1-3)Gal(b1-4)GlcNAc
# Outline: as §1
# [6] = molecular target: GlcNAc(a1-4)Gal(b1-4)GlcNAc(b1-3)Gal(b1-4)[Fuc(a1-3)]GlcNAc(b1-3)Gal(b1-4)[Fuc(a1-3)]GlcNAc
# Outline: as §1
# [7] = molecular target: GlcNAc(b1-2)[GlcNAc(b1-4)]Man(a1-3)[GlcNAc(b1-4)][GlcNAc(b1-2)[GlcNAc(b1-6)]Man(a1-6)]Man(b1-4)GlcNAc(b1-4)[Fuc(a1-6)]GlcNAc
# Outline: as §1
# [8] = molecular target: GlcNAc(b1-3)Gal(b1-4)GlcNAc(b1-3)Gal(b1-4)GlcNAc(b1-3)Gal(b1-4)GlcNAc(b1-3)Gal(b1-4)GlcNAc(b1-2)Man(a1-3)[GlcNAc(b1-3)Gal(b1-4)GlcNAc(b1-3)Gal(b1-4)GlcNAc(b1-3)Gal(b1-4)GlcNAc(b1-3)Gal(b1-4)GlcNAc(b1-2)Man(a1-6)]Man(b1-4)GlcNAc(b1-4)[Fuc(a1-6)]GlcNAc
# Outline: as §1
# GlcNAc(b1-3)Man = molecular target: GlcNAc(b1-3)Man
# Outline: as §1
# Kdn(a2-3)Gal(b1-3)GlcNAc = molecular target: Kdn(a2-3)Gal(b1-3)GlcNAc
# Outline: as §1
# [9] = molecular target: Kdn(a2-3)Gal(b1-4)[Fuc(a1-3)]GlcNAc
# Outline: as §1
# Kdn(a2-6)Gal(b1-4)GlcNAc = molecular target: Kdn(a2-6)Gal(b1-4)GlcNAc
# Outline: as §1
# [10] = molecular target: Neu5Ac(a2-3)Gal(b1-3)GalNAc(b1-3)Gal(a1-4)Gal(b1-4)Glc
# Outline: as §1
# [11] = molecular target: Neu5Ac(a2-3)Gal(b1-3)GalNAc(b1-4)[Neu5Ac(a2-3)]Gal(b1-4)Glc
# Outline: as §1
# [12] = molecular target: Neu5Ac(a2-3)Gal(b1-3)[Fuc(a1-4)]GlcNAc(b1-3)Gal(b1-3)[Fuc(a1-4)]GlcNAc
# Outline: as §1
# [13] = molecular target: Neu5Ac(a2-3)Gal(b1-3)[Fuc(a1-4)]GlcNAc(b1-3)Gal(b1-4)[Fuc(a1-3)]GlcNAc
# Outline: as §1
# [14] = molecular target: Neu5Ac(a2-3)Gal(b1-4)GlcNAc(b1-3)Gal(b1-4)[Fuc(a1-3)]GlcNAc
# Outline: as §1
# [15] = molecular target: Neu5Ac(a2-3)[Neu5Ac(a2-6)]GalNAc
# Outline: as §1
# [16] = molecular target: Neu5Ac(a2-6)Gal(b1-4)GlcNAc(b1-2)Man(a1-3)[Neu5Ac(a2-6)Gal(b1-4)GlcNAc(b1-2)Man(a1-6)]Man(b1-4)GlcNAc(b1-4)[Fuc(a1-6)]GlcNAc
# Outline: as §1
# [17] = molecular target: Neu5Ac(a2-6)Gal(b1-4)GlcNAc(b1-2)Man(a1-6)[GlcNAc(b1-2)Man(a1-3)]Man(b1-4)GlcNAc(b1-4)GlcNAc
# Outline: as §1
# [18] = molecular target: Neu5Ac(a2-8)Neu5Ac(a2-3)Gal(b1-3)GalNAc(b1-4)[Neu5Ac(a2-8)Neu5Ac(a2-3)]Gal(b1-4)Glc
# Outline: as §1
# [19] = molecular target: Neu5Ac(a2-8)Neu5Gc(a2-3)Gal(b1-4)GlcNAc
# Outline: as §1
binder,measurement,setting,value
B1,glycan array binding signal (z-score),[1],2.54
same,glycan array binding signal (z-score),[2],8.61
same,glycan array binding signal (z-score),[3],3.08
same,glycan array binding signal (z-score),Gal6S(b1-4)Glc,-0.101
same,glycan array binding signal (z-score),Gal6S(b1-4)GlcNAc6S,-0.297
same,glycan array binding signal (z-score),GalNAc(a1-3)GalNAc,-0.035
same,glycan array binding signal (z-score),[4],-0.144
same,glycan array binding signal (z-score),GalNAc3S(b1-4)GlcNAc,-0.324
same,glycan array binding signal (z-score),[5],-0.254
same,glycan array binding signal (z-score),[6],0.453
same,glycan array binding signal (z-score),[7],-0.459
same,glycan array binding signal (z-score),[8],5.78
same,glycan array binding signal (z-score),GlcNAc(b1-3)Man,0.006
same,glycan array binding signal (z-score),Kdn(a2-3)Gal(b1-3)GlcNAc,-0.588
same,glycan array binding signal (z-score),[9],-0.28
same,glycan array binding signal (z-score),Kdn(a2-6)Gal(b1-4)GlcNAc,-0.409
same,glycan array binding signal (z-score),[10],-0.124
same,glycan array binding signal (z-score),[11],0.323
same,glycan array binding signal (z-score),[12],-0.529
same,glycan array binding signal (z-score),[13],-0.189
same,glycan array binding signal (z-score),[14],0.162
same,glycan array binding signal (z-score),[15],-0.279
same,glycan array binding signal (z-score),[16],0.782
same,glycan array binding signal (z-score),[17],0.042
same,glycan array binding signal (z-score),[18],-0.231
same,glycan array binding signal (z-score),[19],5.74
